From PubChem BioAssay (NCI)
The panel holds about 83,000 compounds, 20% with a hit somewhere; the sample as a whole holds those more often.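 Results are percent growth after 48 hours of single-concentration exposure. 100 means growth as in untreated cells, lower positive values show inhibition; negative values down to -100 show cell death.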 The source made the active and inactive calls. Rule for the calls: active = growth percent below 10; inactive = the rest.

These compounds were tested on SR leukemia (assay: NCI-60 one-dose screen, 48 h (100 = growth as untreated, 0 = no growth, -100 = all killed)). Settings: 10 µM unless noted.

| Compound | growth |
| --- | --- |
| O=[N+]([O-])c1ccc(-c2cc3c(Nc4ccc(Sc5nc6ccccc6s5)c(Cl)c4)ncnc3s2)cc1 | 38.7% (inactive) |
| OCCCCc1nccc2c1[nH]c1ccccc12 | 140% (inactive) |
| CCOC(=O)c1sc(-c2ccc(OS(=O)(=O)c3ccc(C(C)(C)C)cc3)c(C=O)c2)nc1C | 14.5% (inactive) |
| CCOC(=O)C1=C(C)NC(SCc2nnc(-c3ccc(Cl)cc3)o2)=NC1c1ccc(Cl)cc1Cl (stereo unspecified) | 37.9% (inactive) |
| CCN(CC)CCOc1ccc(/C(=C(\C)c2ccc(OC)c(F)c2)c2ccc(Cl)cc2)cc1 | 29.8% (inactive) |
| O=C1/C(=C/c2ccccc2[N+](=O)[O-])COc2ccc(O)c(O)c21 | 3.56% (active) |
| O=C(O)c1ccc(CO)o1 | 100% (inactive) |
| Cn1ccnc1C(=O)/C=C/c1ccc(C(=O)Nc2ccc(S(F)(F)(F)(F)F)cc2)cc1 | 1.8% (active) |
| COc1ccc(/C=C2\COc3ccc(O)cc3C2=O)cc1OC | 1.44% (active) |
| O=C(Nc1ccccc1)c1sc(-c2cccc(C(F)(F)F)c2)cc1O | 62.5% (inactive) |
| COc1ccc(/C(C)=C(\c2ccc(Cl)cc2)c2ccc(OCCCN(C)C)cc2)cc1F | -19.7% (active) |
| COc1ccc(Cn2cnc3cc(C(=O)Nc4cccc5ccccc45)ccc32)c(OC)c1 | -17% [30 µM] (active) |
| COc1ccc(-n2sc(=O)n(Cc3ccc(COC(=O)C(C)c4ccc(CC(C)C)cc4)cc3)c2=O)cc1 (stereo unspecified) | -27.4% (active) |
| CC(C)(C)N1CC(OC(N)=O)C1 | 128% (inactive) |
| O=C1NCC(=O)N(Cc2ccco2)[C@H]1Cc1ccccc1 | 92.6% (inactive) |
| Cc1cc(C(c2ccccc2)c2ccccc2)ccc1NS(=O)(=O)c1ccccc1 | 74.7% (inactive) |
| c1ccc2[nH]c(SSc3nc4ncncc4[nH]3)nc2c1 | 32.8% (inactive) |
| O[C@H]1CO[C@H]2[C@@H]1OC[C@@H]2Oc1ccc(Nc2ccnc(Nc3ccc(O[C@H]4CO[C@H]5[C@@H]4OC[C@@H]5O)c(Cl)c3)n2)cc1Cl | 12.2% (inactive) |
| CCOC(=O)c1cnn2c(-c3ccc(Cl)cc3)nc(NCc3ccccc3)nc12 | 44.5% (inactive) |
| COc1ccc(/C(C)=C(\c2ccc(Cl)cc2)c2ccc(OCCN3CCCCC3)cc2)cc1F | -25.2% (active) |
| Cn1cc(-c2ccc3nc(-c4ccc(CC(=O)Nc5cc(C(C)(C)C)no5)cc4)cnc3c2)cn1 | 15.2% [30 µM] (inactive) |
| Nc1ccc(-c2cc3c(Nc4ccc(OCc5cccc(F)c5)c(Cl)c4)ncnc3s2)cc1 | 14.5% (inactive) |
| CC(C)OC(=O)NNC(=O)c1ccncc1 | 104% (inactive) |
| CCOC(=O)N1CCc2c(sc3c2C(=O)N[C@H](c2ccc(OC)cc2)N3)C1 | 87.7% (inactive) |
| O=[N+]([O-])c1ccc(-c2cc3c(Nc4ccc(OCc5cccc(Cl)c5)c(Cl)c4)ncnc3s2)cc1 | 48.9% (inactive) |
| CCOC(=O)c1ccc(NC(=O)CCCN(CC)CC)cc1 | 92.8% (inactive) |
| Nc1ccn(C2OC(F)(CO)C(O)C2F)c(=O)n1 (stereo unspecified) | 90.4% (inactive) |

What follows are compounds tested on OVCAR-8 ovarian in the same assay as above. Settings: 10 µM unless noted.

| Compound | growth |
| --- | --- |
| Clc1ccc(/C=C/c2nc(Nc3ccc(Cl)cc3)c3ccccc3n2)cc1 | 102% (inactive) |
| C=C1C(=O)O[C@H]2[C@H]1CC/C(COC(=O)/C=C\C(=O)NCc1ccc(Cn3c(=O)sn(CCCC)c3=O)cc1)=C\CC[C@@]1(C)O[C@@H]21 | 2.61% (active) |
| C=C1C(=O)O[C@H]2[C@H]1CC/C(C(=O)NCCCCCCCCNC(=O)/C1=C/CC[C@@]3(C)O[C@H]3[C@H]3OC(=O)C(=C)[C@@H]3CC1)=C\CC[C@@]1(C)O[C@@H]21 | 93.4% (inactive) |
| Cc1nc(Nc2ccc(N)cc2)c2ccccc2n1 | 95.3% (inactive) |
| OC(COc1cccc2ccccc12)CN1CCN(c2ccccc2)CC1 (stereo unspecified) | 100% (inactive) |
| C=C1C(=O)O[C@H]2[C@H]1CC/C(COC(=O)/C=C\C(=O)NCc1ccc(Cn3c(=O)sn(-c4ccc(OC)cc4)c3=O)cc1)=C\CC[C@@]1(C)O[C@@H]21 | 4.05% (active) |
| CC(C)(C)OC(=O)N1Cc2cc3ccccc3nc2C1CO (stereo unspecified) | 92.2% (inactive) |
| NC(=Nc1ccc(N)cc1)C(N)=Nc1ccc(N)cc1 | 85.3% (inactive) |
| Clc1ccc(-c2nc(NCCc3ccccc3)nc3c(NCCc4ccccc4)cnn23)cc1 | 47.5% (inactive) |
| C=C1C(=O)O[C@H]2[C@H]1CC/C(COC(=O)/C=C\C(=O)NCc1ccc(Cn3c(=O)sn(-c4ccc(Cl)cc4)c3=O)cc1)=C\CC[C@@]1(C)O[C@@H]21 | -12% (active) |
| CC(=O)Nc1ccc(C(=O)/C=C/c2ccccc2)cc1 | 75.1% (inactive) |
| COc1ccc(-n2nnc(C(=O)NCCc3c[nH]c4ccc(F)cc34)c2C)cc1 | 98.6% (inactive) |
| O=[N+]([O-])c1ccc(-c2cc3c(Nc4ccc(Sc5nc6ccccc6s5)c(Cl)c4)ncnc3s2)cc1 | 23.5% (inactive) |
| OCCCCc1nccc2c1[nH]c1ccccc12 | 102% (inactive) |
| CCOC(=O)c1sc(-c2ccc(OS(=O)(=O)c3ccc(C(C)(C)C)cc3)c(C=O)c2)nc1C | 38.2% (inactive) |
| CCOC(=O)C1=C(C)NC(SCc2nnc(-c3ccc(Cl)cc3)o2)=NC1c1ccc(Cl)cc1Cl (stereo unspecified) | 54.2% (inactive) |
| CCN(CC)CCOc1ccc(/C(=C(\C)c2ccc(OC)c(F)c2)c2ccc(Cl)cc2)cc1 | 76.7% (inactive) |
| O=C1/C(=C/c2ccccc2[N+](=O)[O-])COc2ccc(O)c(O)c21 | 10.3% (inactive) |
| O=C(O)c1ccc(CO)o1 | 95.5% (inactive) |
| Cn1ccnc1C(=O)/C=C/c1ccc(C(=O)Nc2ccc(S(F)(F)(F)(F)F)cc2)cc1 | 9.86% (active) |

| Compound | growth |
| --- | --- |
| COc1ccc(/C=C2\COc3ccc(O)cc3C2=O)cc1OC | 46.4% (inactive) |
| O=C(Nc1ccccc1)c1sc(-c2cccc(C(F)(F)F)c2)cc1O | 66% (inactive) |
| COc1ccc(/C(C)=C(\c2ccc(Cl)cc2)c2ccc(OCCCN(C)C)cc2)cc1F | 71.5% (inactive) |
| COc1ccc(Cn2cnc3cc(C(=O)Nc4cccc5ccccc45)ccc32)c(OC)c1 | 14.7% [30 µM] (inactive) |
| COc1ccc(-n2sc(=O)n(Cc3ccc(COC(=O)C(C)c4ccc(CC(C)C)cc4)cc3)c2=O)cc1 (stereo unspecified) | 50.1% (inactive) |
| CC(C)(C)N1CC(OC(N)=O)C1 | 84.9% (inactive) |
| O=C1NCC(=O)N(Cc2ccco2)[C@H]1Cc1ccccc1 | 105% (inactive) |
| Cc1cc(C(c2ccccc2)c2ccccc2)ccc1NS(=O)(=O)c1ccccc1 | 101% (inactive) |
| c1ccc2[nH]c(SSc3nc4ncncc4[nH]3)nc2c1 | 23% (inactive) |
| O[C@H]1CO[C@H]2[C@@H]1OC[C@@H]2Oc1ccc(Nc2ccnc(Nc3ccc(O[C@H]4CO[C@H]5[C@@H]4OC[C@@H]5O)c(Cl)c3)n2)cc1Cl | 7.77% (active) |
| CCOC(=O)c1cnn2c(-c3ccc(Cl)cc3)nc(NCc3ccccc3)nc12 | 30.5% (inactive) |
| COc1ccc(/C(C)=C(\c2ccc(Cl)cc2)c2ccc(OCCN3CCCCC3)cc2)cc1F | 59.5% (inactive) |
| Cn1cc(-c2ccc3nc(-c4ccc(CC(=O)Nc5cc(C(C)(C)C)no5)cc4)cnc3c2)cn1 | 31.5% [30 µM] (inactive) |
| Nc1ccc(-c2cc3c(Nc4ccc(OCc5cccc(F)c5)c(Cl)c4)ncnc3s2)cc1 | 63.1% (inactive) |
| CC(C)OC(=O)NNC(=O)c1ccncc1 | 99.1% (inactive) |
| CCOC(=O)N1CCc2c(sc3c2C(=O)N[C@H](c2ccc(OC)cc2)N3)C1 | 89.2% (inactive) |
| O=[N+]([O-])c1ccc(-c2cc3c(Nc4ccc(OCc5cccc(Cl)c5)c(Cl)c4)ncnc3s2)cc1 | 53.4% (inactive) |
| CCOC(=O)c1ccc(NC(=O)CCCN(CC)CC)cc1 | 102% (inactive) |
| Nc1ccn(C2OC(F)(CO)C(O)C2F)c(=O)n1 (stereo unspecified) | 22.4% (inactive) |
